# In PubChem BioAssay (Tox21):
# Values without a mark were called inactive. Inconclusive results are not listed. A call without a number means that no potency is given here. Calls of active or inactive are those of the source. Unless noted, calls follow the shape of the dose curve; as a rule, active = well fitted curve in the direction sought with a large enough effect in the repeat runs; inconclusive = weak or mixed curves; inactive = no such curve, though single readings can be large; an effect the other way counts as inactive or inconclusive.
# Key:
# [1] = qHTS assay to identify small molecule agonists of the TGF-beta/Smad signaling pathway (AID 1346859; active = well fitted activation curve with a large enough effect in the signal ratio in the repeat runs, not every such curve was filed as active; the % refers to the signal ratio; also: series mostly up to about 77 µM)
# Method in brief: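 SBE-bla HEK293T cells plated overnight, then compound exposure for 5 h at 37 C. Beta-lactamase reporter read with LiveBLAzer B/G FRET substrate after 2 h at room temperature, fluorescence at 405 nm excitation, 460/530 nm emission.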
# [2] = target: Thyrotropin-releasing hormone receptor (Homo sapiens) (UniProt P34981); assay: qHTS assay to identify small molecule antagonists of the thyrotropin-releasing hormone receptor (TRHR) signaling pathway (AID 1346877; active = well fitted inhibition curve with a large enough effect in the repeat runs, not every such curve was filed as active; also: series mostly up to about 51 µM)
# Method in brief: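 Intracellular calcium fluorescence, read kinetically every second over 3 min, reports TRH-evoked signalling in HEK293 cells carrying TRHR. Test compounds were added 5 min ahead of a 1 nM TRH challenge.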
# [3] = target: Thyrotropin-releasing hormone receptor (Homo sapiens) (UniProt P34981); assay: qHTS assay to identify small molecule agonists of the thyrotropin-releasing hormone receptor (TRHR) signaling pathway (AID 1346891; calls by dose curve; also: series mostly up to about 58 µM)
# Method in brief: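 HEK293 cells expressing TRHR plated 18 h at 37 C/5% CO2, calcium dye-loaded 2 h at 37 C, then compound added (agonist mode); kinetic calcium fluorescence read 3 min at 1 s intervals; 15 concentrations in triplicate.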
# [4] = Human pregnane X receptor (PXR) small molecule agonists, qHTS cell viability counter screen (AID 1346977); also: nearly all actives have a fitted effect of over 50% in size
# Method in brief: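 PXR-Luc HepG2 cells (2,000/well, 5% charcoal-stripped FBS) preincubated 5 hr, then exposed to compounds 24 hr at 37 C. Viability read in the same wells by CellTiter-Fluor fluorescence, reagent added at 23 hr, 1 hr incubation.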
# [5] = Caspase-3/7 induction in HepG2 cells by small molecules, qHTS assay (AID 1346978); also: nearly all actives have a fitted effect of over 15% in size
# Method in brief: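 Wild-type HepG2 cells, 2,000/well, settled 5 hr at 37 C and 5% CO2, then compound-treated for 17 hr; caspase-3/7 activity read by luminescent Caspase-Glo 3/7 after 30 min at room temperature.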
# [6] = Caspase-3/7 induction in CHO-K1 cells by small molecules, qHTS cell viability counter screen (AID 1346979); also: nearly all actives have a fitted effect of over 35% in size
# Method in brief: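 Wild-type CHO-K1 cells (1,500/well) treated with compound after 5 h plating; after 16 h at 37C, viability read as CellTiter-Fluor fluorescence following 1 h reagent incubation, in the same wells as the caspase read.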
# [7] = Caspase-3/7 induction in CHO-K1 cells by small molecules, qHTS assay (AID 1346980); also: nearly all actives have a fitted effect of over 15% in size
# Method in brief: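 Wild-type CHO-K1 cells exposed to compounds for 17hr at 37 C, 5% CO2. Caspase-3/7 activity then measured by Caspase-Glo 3/7 luminescence after 30min at room temperature.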
# [8] = Caspase-3/7 induction in HepG2 cells by small molecules, qHTS cell viability counter screen (AID 1346981); also: series mostly up to about 92 µM; nearly all actives have a fitted effect of over 30% in size
# Method in brief: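 HepG2, WT, 2,000 cells/well; 5 hr pre-incubation 37 C/5% CO2; compound pin-transferred from DMSO; 16 hr exposure; CellTiter-Fluor, 1 hr; fluorescence read.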
# [9] = target: Nuclear receptor subfamily 1 group I member 2 (Homo sapiens) (UniProt O75469); assay: Human pregnane X receptor (PXR) small molecule agonists, qHTS assay (AID 1346982); also: nearly all actives have a fitted effect of over 35% in size; also: potency is read from the fitted curve at half-maximal effect
# Method in brief: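 Luciferase signal from ONE-Glo (30 min, room temperature) measured activation of hPXR-driven CYP3A4 reporter expression in PXR-Luc HepG2 cells treated with compounds for 24 hr at 37 C.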
# [10] = target: Cytochrome P450 2D6 (Homo sapiens) (UniProt P10635); assay: Cytochrome P450 Family 2 Subfamily D Member 6 (CYP2D6) small molecule antagonists: luciferase reporter qHTS assay (AID 1671196); also: nearly all actives have a fitted effect of over 50% in size; also: potency is read from the fitted curve at half-maximal effect; as to activity change, negative = inhibition: series mostly up to about 120 µM
# Method in brief: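 Read-out is luminescence from luciferin formed by CYP2D6 turnover of a proluciferin substrate, recorded as relative luminescence units. Reactions ran 1 h at room temperature after NADPH regeneration solution was added.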
# [11] = target: Cytochrome P450 2C19 (Homo sapiens) (UniProt P33261); assay: Cytochrome P450 Family 2 Subfamily C Member 19 (CYP2C19) small molecule antagonists: luciferase reporter qHTS assay (AID 1671197); also: nearly all actives have a fitted effect of over 65% in size; also: potency is read from the fitted curve at half-maximal effect; as to activity change, negative = inhibition: series mostly up to about 120 µM
# Method in brief: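 First, compounds are pinned into enzyme-substrate mix and held 10 min at room temperature. Second, NADPH regeneration solution is added and plates incubate 1 h at 37C. Third, detection reagent is added and luminescence read after 20 min.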
# [12] = target: Voltage-gated inwardly rectifying potassium channel KCNH2 (Homo sapiens) (UniProt Q12809); assay: Human Ether-a-go-go-Related Gene (hERG) channel small molecule antagonists: fluorescence cell-based qHTS assay (AID 1671200);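 also: hERG-expressing U2OS cells given a thallium stimulus after FluxOR II dye loading; series mostly up to about 77 µM; nearly all actives have a fitted effect of over 50% in size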
# Method in brief: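 hERG-U2OS cells plated overnight at 37 C, loaded with FluxOR II dye 1 h at RT in dark; after 10 min, thallium stimulus added. Fluorescence (480/540 nm) read kinetically for 2 min at 1 s intervals.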
# [13] = target: Cytochrome P450 3A4 (Homo sapiens) (UniProt P08684); assay: Cytochrome P450 Family 3 Subfamily A Member 4 (CYP3A4) small molecule antagonists: luciferase reporter qHTS assay (AID 1671201); also: nearly all actives have a fitted effect of over 50% in size; also: potency is read from the fitted curve at half-maximal effect; as to activity change, negative = inhibition: series mostly up to about 120 µM
# Method in brief: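 P450-Glo CYP3A4 luminescent assay: compounds preincubated 10 min at room temperature with enzyme and proluciferin substrate, NADPH regeneration added, 1 h room-temperature reaction, stopped with luciferin detection reagent; luminescence read after 20 min. Ketoconazole positive control.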
# [14] = target: Cytochrome P450 1A2 (Homo sapiens) (UniProt P05177); assay: Cytochrome P450 Family 1 Subfamily A Member 2 (CYP1A2) small molecule antagonists: luciferase reporter qHTS assay (AID 1671199); also: nearly all actives have a fitted effect of over 50% in size; also: potency is read from the fitted curve at half-maximal effect; as to activity change, negative = inhibition: series mostly up to about 120 µM
# Method in brief: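 P450-Glo CYP1A2, 1536-well qHTS: enzyme/proluciferin substrate + cpd (DMSO), 10 min RT; NADPH regen, 1 h RT; detection reagent, 20 min; luminescence, RLU.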
# [15] = target: Cytochrome P450 2C9 (Homo sapiens) (UniProt P11712); assay: Cytochrome P450 Family 2 Subfamily C Member 9 (CYP2C9) small molecule antagonists: luciferase reporter qHTS assay (AID 1671198); also: nearly all actives have a fitted effect of over 50% in size; also: potency is read from the fitted curve at half-maximal effect; as to activity change, negative = inhibition: series mostly up to about 120 µM
# Method in brief: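 P450-Glo proluciferin substrate with CYP2C9 enzyme; 10 min RT preincubation, then NADPH regeneration 1 h at 37C; luciferin detection reagent 20 min RT, luminescence in relative luminescence units.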
# Nuclear receptor subfamily 1 group I member 2 (Homo sapiens), sequence (O75469 whole entry, looked up): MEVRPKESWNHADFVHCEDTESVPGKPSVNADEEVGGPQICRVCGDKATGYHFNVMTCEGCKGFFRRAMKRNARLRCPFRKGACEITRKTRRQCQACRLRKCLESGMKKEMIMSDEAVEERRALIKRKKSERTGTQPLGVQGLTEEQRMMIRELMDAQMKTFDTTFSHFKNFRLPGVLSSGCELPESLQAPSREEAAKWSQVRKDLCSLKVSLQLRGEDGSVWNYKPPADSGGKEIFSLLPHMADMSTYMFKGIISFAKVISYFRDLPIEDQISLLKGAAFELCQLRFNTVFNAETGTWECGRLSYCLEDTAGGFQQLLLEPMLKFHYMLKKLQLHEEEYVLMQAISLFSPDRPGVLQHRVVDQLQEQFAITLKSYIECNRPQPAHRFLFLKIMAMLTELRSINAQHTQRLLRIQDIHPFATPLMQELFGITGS
# Thyrotropin-releasing hormone receptor (Homo sapiens), sequence (P34981 whole entry, looked up): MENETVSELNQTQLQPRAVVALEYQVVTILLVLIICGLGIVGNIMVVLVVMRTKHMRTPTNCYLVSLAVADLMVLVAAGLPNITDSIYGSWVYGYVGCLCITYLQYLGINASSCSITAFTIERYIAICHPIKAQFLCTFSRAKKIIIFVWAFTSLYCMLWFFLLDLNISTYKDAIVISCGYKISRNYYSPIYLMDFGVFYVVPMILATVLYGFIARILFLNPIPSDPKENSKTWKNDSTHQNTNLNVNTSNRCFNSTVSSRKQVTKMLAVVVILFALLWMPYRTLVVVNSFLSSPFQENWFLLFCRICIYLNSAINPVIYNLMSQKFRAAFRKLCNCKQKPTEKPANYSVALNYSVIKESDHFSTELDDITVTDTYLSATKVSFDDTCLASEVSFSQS
# Cytochrome P450 2C19 (Homo sapiens), sequence (P33261 whole entry, looked up): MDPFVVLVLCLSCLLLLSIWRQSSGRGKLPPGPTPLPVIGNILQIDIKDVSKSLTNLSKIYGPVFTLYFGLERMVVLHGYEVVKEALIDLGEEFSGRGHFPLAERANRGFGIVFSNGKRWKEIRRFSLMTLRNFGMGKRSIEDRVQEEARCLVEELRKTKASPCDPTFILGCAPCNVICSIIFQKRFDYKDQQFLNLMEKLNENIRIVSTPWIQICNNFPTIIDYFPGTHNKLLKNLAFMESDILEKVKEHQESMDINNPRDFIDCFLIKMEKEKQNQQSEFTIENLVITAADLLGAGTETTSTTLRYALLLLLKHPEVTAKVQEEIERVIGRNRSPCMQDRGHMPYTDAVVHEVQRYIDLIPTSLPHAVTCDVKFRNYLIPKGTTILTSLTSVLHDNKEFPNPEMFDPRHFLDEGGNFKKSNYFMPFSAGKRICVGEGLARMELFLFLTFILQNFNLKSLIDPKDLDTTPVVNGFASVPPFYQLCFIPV
# Cytochrome P450 1A2 (Homo sapiens), sequence (P05177 whole entry, looked up): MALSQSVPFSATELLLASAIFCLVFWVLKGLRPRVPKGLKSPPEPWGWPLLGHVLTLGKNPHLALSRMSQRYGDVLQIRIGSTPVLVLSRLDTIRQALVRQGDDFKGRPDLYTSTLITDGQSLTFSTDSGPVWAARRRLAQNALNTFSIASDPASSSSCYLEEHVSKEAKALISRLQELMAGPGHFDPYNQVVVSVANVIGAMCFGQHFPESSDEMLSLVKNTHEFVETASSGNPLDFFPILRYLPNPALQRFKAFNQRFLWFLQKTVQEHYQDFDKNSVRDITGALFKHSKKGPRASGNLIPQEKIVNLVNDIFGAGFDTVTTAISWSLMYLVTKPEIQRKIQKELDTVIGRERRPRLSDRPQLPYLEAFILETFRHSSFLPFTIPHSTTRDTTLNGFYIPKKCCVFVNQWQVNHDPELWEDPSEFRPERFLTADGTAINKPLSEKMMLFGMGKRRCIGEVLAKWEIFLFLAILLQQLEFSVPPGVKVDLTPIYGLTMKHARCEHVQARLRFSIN
# Voltage-gated inwardly rectifying potassium channel KCNH2 (Homo sapiens), sequence (Q12809 whole entry, looked up): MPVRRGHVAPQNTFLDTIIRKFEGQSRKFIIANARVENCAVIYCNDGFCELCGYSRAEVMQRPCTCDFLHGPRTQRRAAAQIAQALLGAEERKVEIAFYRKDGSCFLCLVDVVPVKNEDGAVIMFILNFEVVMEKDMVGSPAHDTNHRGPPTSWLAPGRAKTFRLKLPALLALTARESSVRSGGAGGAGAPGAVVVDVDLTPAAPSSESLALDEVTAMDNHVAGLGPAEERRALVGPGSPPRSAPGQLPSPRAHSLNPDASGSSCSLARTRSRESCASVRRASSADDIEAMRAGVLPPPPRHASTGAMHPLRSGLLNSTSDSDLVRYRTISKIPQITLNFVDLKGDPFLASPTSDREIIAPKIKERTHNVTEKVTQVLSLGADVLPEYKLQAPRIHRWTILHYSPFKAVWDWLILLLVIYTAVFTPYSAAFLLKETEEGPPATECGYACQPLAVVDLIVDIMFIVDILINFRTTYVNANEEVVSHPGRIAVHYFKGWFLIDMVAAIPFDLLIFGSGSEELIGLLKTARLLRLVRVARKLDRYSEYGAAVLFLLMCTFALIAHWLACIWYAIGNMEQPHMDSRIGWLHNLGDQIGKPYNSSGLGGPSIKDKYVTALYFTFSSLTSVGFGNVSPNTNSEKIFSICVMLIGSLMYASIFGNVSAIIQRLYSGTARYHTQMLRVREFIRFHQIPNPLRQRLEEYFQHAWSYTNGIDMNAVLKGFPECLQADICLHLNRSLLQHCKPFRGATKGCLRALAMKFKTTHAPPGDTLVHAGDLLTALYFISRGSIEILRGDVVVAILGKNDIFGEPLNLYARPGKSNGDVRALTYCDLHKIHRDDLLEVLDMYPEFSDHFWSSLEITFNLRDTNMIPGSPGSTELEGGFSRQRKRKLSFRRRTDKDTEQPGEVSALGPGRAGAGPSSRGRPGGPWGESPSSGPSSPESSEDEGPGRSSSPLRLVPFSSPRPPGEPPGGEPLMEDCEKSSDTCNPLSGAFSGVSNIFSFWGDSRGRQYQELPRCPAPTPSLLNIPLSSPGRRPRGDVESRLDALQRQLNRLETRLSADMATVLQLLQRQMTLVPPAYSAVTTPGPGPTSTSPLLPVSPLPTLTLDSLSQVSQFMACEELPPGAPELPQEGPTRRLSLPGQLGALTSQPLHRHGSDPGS
# Cytochrome P450 3A4 (Homo sapiens), sequence (P08684 whole entry, looked up): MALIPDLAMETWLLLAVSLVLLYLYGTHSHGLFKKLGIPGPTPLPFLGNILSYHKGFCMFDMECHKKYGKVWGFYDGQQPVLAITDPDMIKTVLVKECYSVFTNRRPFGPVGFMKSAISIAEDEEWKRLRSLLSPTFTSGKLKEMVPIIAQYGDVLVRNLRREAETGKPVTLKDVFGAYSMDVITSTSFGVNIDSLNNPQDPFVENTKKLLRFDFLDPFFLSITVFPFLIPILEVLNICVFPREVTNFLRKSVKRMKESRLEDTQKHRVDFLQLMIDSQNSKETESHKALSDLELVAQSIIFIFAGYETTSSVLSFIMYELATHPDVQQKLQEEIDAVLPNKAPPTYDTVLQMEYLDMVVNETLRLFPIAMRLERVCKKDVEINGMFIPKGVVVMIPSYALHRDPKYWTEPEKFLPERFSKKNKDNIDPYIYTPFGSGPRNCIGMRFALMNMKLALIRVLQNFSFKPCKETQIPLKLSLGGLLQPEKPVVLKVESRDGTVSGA
# Cytochrome P450 2C9 (Homo sapiens), sequence (P11712 whole entry, looked up): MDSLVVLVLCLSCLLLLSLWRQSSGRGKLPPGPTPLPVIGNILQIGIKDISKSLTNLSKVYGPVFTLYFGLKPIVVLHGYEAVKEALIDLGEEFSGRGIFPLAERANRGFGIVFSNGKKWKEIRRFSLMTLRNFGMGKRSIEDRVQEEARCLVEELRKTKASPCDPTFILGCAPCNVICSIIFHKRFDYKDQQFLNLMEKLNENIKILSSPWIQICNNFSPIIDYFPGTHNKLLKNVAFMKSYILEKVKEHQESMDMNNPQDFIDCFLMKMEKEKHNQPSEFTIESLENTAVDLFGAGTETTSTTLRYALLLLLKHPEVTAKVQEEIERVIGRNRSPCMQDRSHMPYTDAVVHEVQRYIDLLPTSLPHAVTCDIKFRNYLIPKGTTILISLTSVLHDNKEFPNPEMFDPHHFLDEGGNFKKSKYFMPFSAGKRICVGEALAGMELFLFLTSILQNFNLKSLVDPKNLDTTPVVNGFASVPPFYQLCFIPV
# Cytochrome P450 2D6 (Homo sapiens), sequence (P10635 whole entry, looked up): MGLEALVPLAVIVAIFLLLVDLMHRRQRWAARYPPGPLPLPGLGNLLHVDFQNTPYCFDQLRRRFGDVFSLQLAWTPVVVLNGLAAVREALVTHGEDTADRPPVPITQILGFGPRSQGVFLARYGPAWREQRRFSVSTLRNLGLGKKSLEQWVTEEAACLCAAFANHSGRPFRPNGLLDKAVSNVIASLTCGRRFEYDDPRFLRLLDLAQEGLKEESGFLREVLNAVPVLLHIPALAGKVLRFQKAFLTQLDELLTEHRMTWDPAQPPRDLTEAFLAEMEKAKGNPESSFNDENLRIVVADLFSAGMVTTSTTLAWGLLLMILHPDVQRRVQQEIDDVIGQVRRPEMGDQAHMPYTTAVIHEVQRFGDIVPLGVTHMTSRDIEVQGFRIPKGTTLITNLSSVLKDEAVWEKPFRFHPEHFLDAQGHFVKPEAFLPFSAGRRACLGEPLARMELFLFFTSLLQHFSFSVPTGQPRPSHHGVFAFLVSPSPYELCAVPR
smiles,measurement,setting,value
c1ccc(-c2nn[nH]n2)cc1,outcome,[1],inactive
same,outcome,[2],inactive
same,outcome,[3],inactive
same,outcome,[4],inactive
same,outcome,[5],inactive
same,Potency,[6],inactive
same,outcome,[7],inactive
same,outcome,[8],inactive
same,Potency,[9],inactive
same,Potency,[10],inactive
same,Potency,[11],inactive
same,Potency,[12],inactive
same,Potency,[13],inactive
CC1c2ccccc2CN1NC(=O)c1ccc(Cl)c(S(N)(=O)=O)c1 (stereo not given),outcome,[1],inactive
same,outcome,[2],inactive
same,outcome,[3],inactive
same,outcome,[4],inactive
same,outcome,[5],inactive
same,Potency,[6],inactive
same,outcome,[7],inactive
same,outcome,[8],inactive
same,Potency,[9],inactive
same,Potency,[14],inactive
same,Potency,[12],inactive
same,Potency,[13],inactive
CCCCCCCCCCCCCCCCCCOCCO,activation,[1],-0.657% [at 15.8 µM]
same,"activity, negative = inhibition",[2],2.83% [at 10.5 µM]
same,activation,[3],-0.279% [at 11.8 µM]
same,"activity change, negative = cytotoxicity",[4],5.85% [at 19 µM]
same,caspase activation,[5],0.0407% [at 19 µM]
same,"activity change, negative = cytotoxicity",[6],-0.155% [at 19 µM]
same,caspase-3/7 activation,[7],-1.25% [at 19 µM]
same,"activity change, negative = cytotoxicity",[8],7.52% [at 19 µM]
same,activation,[9],0.259% [at 19 µM]
same,"activity change, negative = inhibition",[11],7.26% [at 23.6 µM]
same,"activity change, negative = inhibition",[15],-10.3% [at 23.6 µM]
same,Potency,[14],7.12 µM (active)
same,"activity change, negative = inhibition",[12],3.84% [at 15.8 µM]
same,"activity change, negative = inhibition",[13],11.9% [at 23.6 µM]
COc1cc(/C=C/C(N)=O)cc(OC)c1OC,outcome,[1],inactive
same,outcome,[2],inactive
same,outcome,[3],inactive
same,outcome,[4],inactive
same,outcome,[5],inactive
same,Potency,[6],inactive
same,outcome,[7],inactive
same,outcome,[8],inactive
same,Potency,[9],inactive
same,Potency,[11],inactive
same,Potency,[15],inactive
same,Potency,[14],21.9 µM (active)
same,Potency,[12],inactive
same,Potency,[13],inactive
C[C@H]1[C@@H](c2ccccc2)NC(=O)N1C,outcome,[1],inactive
same,outcome,[2],inactive
same,outcome,[3],inactive
same,outcome,[4],inactive
same,outcome,[5],inactive
same,Potency,[6],inactive
same,outcome,[7],inactive
same,outcome,[8],inactive
same,Potency,[9],inactive
same,Potency,[10],inactive
same,Potency,[15],inactive
same,Potency,[12],inactive
same,Potency,[13],inactive
CCCCCCCCCCCCCCC(=O)NC(CO)CCCCCCCCCCCCCC (stereo not given),outcome,[1],inactive
same,outcome,[2],inactive
same,outcome,[3],inactive
same,outcome,[4],inactive
same,outcome,[5],inactive
same,Potency,[6],inactive
same,outcome,[8],inactive
same,Potency,[9],inactive
same,Potency,[11],inactive
same,Potency,[15],inactive
same,Potency,[14],63.8 µM (active)
same,Potency,[12],inactive
same,Potency,[13],inactive
c1ccc(B(c2ccccc2)c2ccccc2)cc1,outcome,[1],inactive
same,outcome,[2],inactive
same,outcome,[3],inactive
same,outcome,[4],inactive
same,outcome,[5],inactive
same,Potency,[6],inactive
same,outcome,[7],inactive
same,Potency,[9],30.6 µM (active)
same,Potency,[10],31.7 µM (active)
same,Potency,[11],17.8 µM (active)
same,Potency,[15],31.7 µM (active)
same,Potency,[14],22.4 µM (active)
same,Potency,[12],inactive
same,Potency,[13],35.5 µM (active)
ONc1ccccc1,outcome,[1],inactive
same,outcome,[2],inactive
same,outcome,[3],inactive
same,outcome,[4],inactive
same,outcome,[5],inactive
same,Potency,[6],inactive
same,outcome,[7],inactive
same,outcome,[8],inactive
same,Potency,[11],88.5 µM (active)
same,Potency,[14],14 µM (active)
same,Potency,[12],inactive
same,Potency,[13],inactive
